High-throughput results from PubChem BioAssay.
RORgamma inh: ROR gamma (mouse) transcription inhibition. Drosophila S2 Gal4-RORgamma UAS-luciferase reporter, 20 h. Potency, µM (doses to about 53.6 µM), without a hit: at the top dose activity change, negative = inhibition, usual class: inhibitors. 5.4% of 310,000 active; further: potency means the concentration at half of the fitted maximal effect; nearly all actives have a fitted effect of over 60% in size
Target sequence (P51450 whole entry, looked up, the tested form may be a part): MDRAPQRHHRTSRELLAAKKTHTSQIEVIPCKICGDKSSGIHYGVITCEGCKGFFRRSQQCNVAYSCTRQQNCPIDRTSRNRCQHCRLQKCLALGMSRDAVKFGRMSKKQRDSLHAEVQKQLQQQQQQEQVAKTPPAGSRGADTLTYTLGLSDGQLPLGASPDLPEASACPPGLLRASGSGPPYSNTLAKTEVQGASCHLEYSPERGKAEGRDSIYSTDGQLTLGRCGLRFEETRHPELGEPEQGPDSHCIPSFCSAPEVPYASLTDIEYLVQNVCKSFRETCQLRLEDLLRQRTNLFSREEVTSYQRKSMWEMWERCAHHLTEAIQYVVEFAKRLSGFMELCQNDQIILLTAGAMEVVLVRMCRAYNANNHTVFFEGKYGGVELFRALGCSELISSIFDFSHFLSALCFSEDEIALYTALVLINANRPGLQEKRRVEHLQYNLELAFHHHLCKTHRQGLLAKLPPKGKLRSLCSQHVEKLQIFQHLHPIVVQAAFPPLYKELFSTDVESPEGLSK
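Drosophila Schneider cells stably carrying a metallothionein-driven Gal4 DBD–ROR gamma fusion and a UAS-Photinus luciferase reporter were exposed to compound for 1 hr, then induced with copper sulfate (700 uM final) for 20 hr at ambient temperature before luminescence reading.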
TDP1 cell noCPT: qHTS for Inhibitors of human tyrosyl-DNA phosphodiesterase 1 (TDP1): qHTS in cells in absence of CPT; DT40 Tdp1-/- hTDP1 cells, no CPT, ATP luminescence, 48 h; 15% of 420,000 active; AID 686978, 2013; Potency, µM (titrated, usually from 46.2 µM), inactives show at the top dose activity change, negative = growth inhibition, hits mostly inhibitors; further: potency means the concentration at half of the fitted maximal effect; nearly all actives have a fitted effect of over 55% in size
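Growth of hTDP1-complemented DT40 Tdp1-knockout cells is measured by ATP luminescence after at least 48 hr compound exposure at 37 °C, with DMSO substituting for the 20 nM CPT used in the parallel screen.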
LDHA inh: LDHA (human) enzyme inhibition. P00338. purified LDHA, NADH/diaphorase-resazurin fluorescence; stronger effect = lower value. activity change, % (values are at about 110 or 230 µM). 0.15% of 480,000 active. AID 1347041; in the data active means activity change below about -30%; inconclusive means mostly about -25% to -30%;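 further: plate controls were DMSO wells for no effect and wells without enzyme for full effect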
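Enzyme activity of human lactate dehydrogenase 5 (2 nM; 0.06 mM NADH, 0.2 mM pyruvate, 5 min, RT) is measured via a resazurin/diaphorase fluorescence readout of residual NADH.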
TDP1 cell CPT: growth inhibition of DT40 Tdp1-/-;hTDP1 cells with camptothecin (screen for TDP1 inhibitors); chicken DT40 Tdp1-/-;hTDP1 cells + 20 nM CPT, ATP luminescence, 48 h; Potency, µM (series often up to 46.2 µM), inactives show at the top dose activity change, negative = growth inhibition, most hits filed as inhibitors; 12% of 420,000 active; AID 686979; further: potency means the concentration at half of the fitted maximal effect; nearly all actives have a fitted effect of over 55% in size
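Chicken DT40 Tdp1-/- cells stably complemented with human TDP1 were seeded at 400 cells/well in medium containing 20 nM camptothecin, exposed to pin-transferred compounds, and grown at 37 °C for at least 48 hr. Viability was read as ATP luminescence.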
VP16 counter: counter-screen for ROR gamma inhibitors: Gal4-VP16 reporter. Drosophila S2 Gal4-VP16 UAS-luciferase, luminescence, 20 h. Potency, µM (titrated, usually from 53.6 µM), without a hit: top-dose activity, negative = inhibition, actives largely listed as inhibitors. 3.5% of 310,000 active. AID 2546;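 further: Gal4-VP16 expression switched on by copper sulfate through the metallothionein promoter; potency means the concentration at half of the fitted maximal effect; nearly all actives have a fitted effect of over 50% in size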
IL-1B inflam inh: inhibitors of inflammasome signaling (IL-1 beta secretion); activity change, % at 57.5 µM; THP-1 LPS/ATP IL-1B secretion, AlphaLISA, 16 h; stronger effect = lower value; 4.7% of 360,000 active; AID 743279; in the data active means activity change below about -50%; inconclusive means mostly about -30% to -49%
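Secreted IL-1B measured by AlphaLISA bead assay after 16 h compound exposure of THP-1 cells; compounds (final up to 57.5 uM) added 1 h before LPS (250 ng/mL) and ATP (1.25 mM) stimulation; lower signal means less secretion.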
* hit, by the source's call; u = inconclusive; x = no result shown; [ ] = another dose, or the depositor's remark. Hits are enriched below; roughly 18% of the tested compounds scored in any of these assays. Unless noted, the call rests on the fitted dose curve; in most records, active means well fitted curve in the direction sought with a large enough effect; inconclusive means small, poorly fitted or top-dose-only effect, or another doubt; inactive means no such curve, though single readings can be large; an effect the other way counts as inactive or inconclusive. Unless noted, on the % scale 0 is the no-effect control and ±100 the full control effect.

SMILES	RORgamma inh	TDP1 cell noCPT	LDHA inh	TDP1 cell CPT	VP16 counter	IL-1B inflam inh
O=C1C[C@@H]2c3c(cccc3CN1Cc1ccccc1F)C[C@@H](O)[C@H]2O	x	-3%	-5	-1%	x	28
CC1CCCC(NC(=O)/C=C/c2ccc3c(c2)CCO3)C1C (stereo unspecified)	x	x	1	x	x	x
CCC(=O)c1ccc2c(c1)N(CCCN(C)C)c1ccccc1S2	1%	21µM*	-5	u	-3%	u
CCOCCCNC(=O)c1cc2c(-c3ccc(Cl)cc3)nn(C)c2s1	-31%	u	-12	u	-9%	-17
O=C1CC(/C=C/c2ccccc2)Cc2nc(N3CCCC3)ncc21 (stereo unspecified)	x	x	11	x	x	x
O=C(Nc1ccc([N+](=O)[O-])cc1)c1ccc(Cn2cc([N+](=O)[O-])cn2)cc1	38%	13µM*	-1	18µM*	8%[10 µM]	-8
COC(=O)CCNC(=O)N1CCc2[nH]cnc2C1c1cc(Cl)ccc1F (stereo unspecified)	x	x	-24	x	x	x
CCOC(=O)c1nn(-c2ccc(Cl)cc2)c2nnc(Cc3ccc(C)cc3)c(=O)n12	-12%	7%	-7	6%	22µM*	-11
COc1ccc(OC(=O)/C=C/c2ccc([N+](=O)[O-])cc2)cc1	u	u	-2	-17%	8.9µM*	22
Cc1cccc(-n2c(C)cc(/C=N/NC(=O)c3cccc([N+](=O)[O-])c3C)c2C)c1	7.9µM*	u	1	u	u	-18
CC(C)OC(=O)Cn1c(C2CC(=O)N(Cc3ccc(F)cc3)C2)nc2ccccc21 (stereo unspecified)	x	x	-1	x	x	x
CCc1ccccc1NC(=O)CSC1=Nc2ccccc2C2=NC(Cc3ccccc3)C(=O)N12 (stereo unspecified)	x	u	-6	16µM*	x	x
CC(=O)Nc1sc2c(c1-c1ccc3scnc3c1)CCNC2	x	x	5	x	x	x
Cn1nccc1C(=O)NCC1CCC2(CCN(Cc3ccc(-c4ccc(Cl)cc4)o3)CC2)O1 (stereo unspecified)	x	15µM*	x	u	x	x
OCCNc1nc(Nc2ccccc2)nc2nccnc12	x	x	-1	x	x	x
O=C1c2ccccc2C(=O)N1CCCCN(C(=O)c1ccc(Cl)s1)c1ccc(Cl)cc1	8.9µM*	21µM*	-3	u	5µM*	-22
Oc1ccccc1C1C=C(c2ccc3c(c2)OCO3)NC(c2cccc(F)c2)N1 (stereo unspecified)	x	x	2	x	x	x
O=S(c1ccccc1O)S(=O)c1ccccc1O (stereo unspecified)	x	5.2µM*	-7	5.8µM*	x	u
CCc1ccc(OCC(=O)N/N=C(\C)c2ccccc2OC(F)F)cc1	u	16µM*	3	16µM*	-17%	-11
CCCCCCC(C)NC(=S)Nc1cc(S(=O)(=O)N(C)C)ccc1C (stereo unspecified)	13µM*	23µM*	-4	u	u	-2
CCCC[C@@H]1C[C@H]1[C@@H](NC(=O)c1cccs1)c1ccc(C(F)(F)F)cc1	x	21µM*	2	u	x	-28
CC(C)OCCCn1c(=O)c2ccccc2n2c(CCC(=O)N3CCN(c4ccccn4)CC3)nnc12	15%	u	-2	u	3%	u
CCS(=O)(=O)N1CCN(c2ccc(C(=O)N3CCOCC3)cc2[N+](=O)[O-])CC1	2%	4%	1	1%	10%	0
CCN(CC)S(=O)(=O)c1cc(NS(=O)(=O)c2ccc(C)cc2C)ccc1C	x	x	2	x	x	x
CC(=O)/C(=C1\NC(C)(C)Cc2cc(C)c(C)cc21)c1ccccc1	x	x	4	x	x	x
SMILES	RORgamma inh	TDP1 cell noCPT	LDHA inh	TDP1 cell CPT	VP16 counter	IL-1B inflam inh
Cn1c(=O)c2c(-c3ccccc3)n(-c3cccc(C#N)c3)cc2n(C)c1=O	x	23µM*	-10	16µM*	x	x
Cc1ccc(S(=O)(=O)NC2CCN(S(C)(=O)=O)CC2)cc1	x	x	12	x	x	x
CC1=CCC2C(C)(C)CCCC2(C)C1CC/C(C)=C\CC/C(C)=N/NC(N)=O (stereo unspecified)	x	x	11	x	x	x
O=C(Nc1ccc2oc(=O)ccc2c1)c1ccc(-c2cccc(Cl)c2)o1	13%	u	-15	8.2µM*	0%	-27
O=C(NC1CC2CCC(C1)N2Cc1nnnn1Cc1ccco1)NC12CC3CC(CC(C3)C1)C2 (stereo unspecified)	-5%	18µM*	4	21µM*	-23%	31
O=C(Nc1ccccc1OC(=O)c1ccc(Cl)cc1)c1ccc(Cl)cc1	35%	16µM*	-3	u	-4%	13
CCN(CC)CCSc1nc2c([nH]1)c(=S)n(C)c(=O)n2C	x	5.2µM*	5	4.1µM*	x	-24
Cc1noc(C)c1-c1ccc(C(=O)Nc2ccccc2)c2occc12	x	u	-7	26µM*	x	-5
O=C(Cn1cnc2ccc(Br)cc2c1=O)N1CCCC1c1ccc2c(c1)OCCO2 (stereo unspecified)	x	x	-7	x	x	x
Cc1ccc(-c2cc(-c3ccccc3)nc(N(C)N)n2)cc1	13µM*	u	-5	u	u	-2
COc1ccc(NC(=O)N(C)C[C@H]2OCCCC[C@H](C)Oc3ccc(NC(=O)Nc4ccc5c(c4)OCO5)cc3C(=O)N([C@@H](C)CO)C[C@@H]2C)cc1	x	u	8	21µM*	x	-30
COc1cccc(NC(=O)CN(C)C(C)C(=O)Nc2ccc(C(C)=O)cc2)c1 (stereo unspecified)	9%	0%	-5	0%	6%	-9
CN(C(=O)CSc1nncc2ccccc12)c1ccccc1	x	-29%	-4	-2%	x	-87*
C=CCOc1cccc(C(c2c[nH]c3ccccc23)c2c[nH]c3ccccc23)c1	x	x	12	x	x	x
CC(C)CCOc1ccc(/C=N/N2C(=O)CSC2=S)cc1	4.5µM*	u	11	u	u	-9
COc1ccc2c(C)c(CC(=O)NCc3ccco3)c(=O)oc2c1OC	x	x	-4	x	x	x
CC(=O)Nc1ccc(S(=O)(=O)N2CCC(NC(=O)CCC3CCCCC3)CC2)cc1	x	x	-12	x	x	x
